Sm TGR inh: inhibitors of Schistosoma mansoni thioredoxin glutathione reductase; Potency, µM (highest dose often 114 µM), hits mostly inhibitors; Q962Y6; 3% of 360,000 active; AID 485364; purified TGR, DTNB reduction, TNB absorbance 405 nm; note: nearly all actives have a fitted effect of over 60% in size
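First, TGR (20 nM dispensed) and NADPH were mixed with compound. Second, a 15 min room-temperature incubation followed. Third, further NADPH and then DTNB were added to start the reaction. Finally, TNB absorbance was monitored kinetically.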
FMDV inh: antivirals against foot and mouth disease virus. FMDV antiviral cell-based qHTS. Potency, µM (highest dose often 57.9 µM), most hits filed as inhibitors. 1.2% of 410,000 active. AID 1159524; calls by dose curve; tested in HEK293T cells; note: read-out not given here; nearly all actives have a fitted effect of over 45% in size
RE007 growth inh: less growth of the S. pombe RE007 Vpr strain; Potency, µM (highest dose often 92.2 µM), most hits filed as inhibitors; AID 651644; 0.21% of 360,000 active; S. pombe RE007 Vpr strain, BacTiter-Glo ATP luminescence, 24 h; active = well fitted falling curve with a large enough effect; inconclusive = small, poorly fitted or top-dose-only effect; inactive = no such curve, though single readings can be large or run the other way; note: nearly all actives have a fitted effect of over 50% in size
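Fission yeast RE007 carrying one integrated HIV-1 vpr copy, seeded at OD 0.01 in PMG+AL medium with 23 nL pinned compound. Grown 24 h at 30 degrees; viability read by BacTiter-Glo luminescence after 5 min.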
TbPYK inhibitor: T. brucei pyruvate kinase inhibition; Q57TT1; TbPYK enzyme, Kinase-Glo Plus ATP luminescence, 45 min; Potency, µM (top dose mostly 76.8 µM), hits mostly inhibitors; 0.12% of 410,000 active; note: nearly all actives have a fitted effect of over 50% in size
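Glycolytic pyruvate kinase of T. brucei was incubated with substrate, test compound and 130 uM ADP for 45 minutes at room temperature. Luminescent Kinase-Glo Plus signal was measured after 10 minutes.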
Numbers stand for hits; – = inactive; ? = inconclusive; · = no result given. A selection: hits, their analogues and other compounds. The true share with any hit is near 3.7%. Unless noted, calls come from the whole dose curve; as a rule, active = well fitted curve in the direction sought with a large enough effect; inconclusive = small, poorly fitted or top-dose-only effect, or another doubt; inactive = no such curve, though single readings can be large; an effect the other way counts as inactive or inconclusive.

SMILES | Sm TGR inh | FMDV inh | RE007 growth inh | TbPYK inhibitor
CC(=O)/C=C/n1c(=S)oc2ccccc21 | 2.5µM | 3.2µM | 40µM | –
CN(C)CCCNC(=O)/C(=C/c1ccc(-c2ccc([N+](=O)[O-])cc2)o1)NC(=O)c1ccccc1 | – | – | – | –
COc1ccc(C2C(=O)N(C3CCC(C)CC3)CC(=O)N2Cc2ccc(C)cc2)cc1OC (configuration not stated) | – | – | · | –
Cc1ccc(O)c(C2=Nc3ccccc3N=C(c3cccc(F)c3)C2)c1 | – | · | · | ·
C=C(C)C(=O)Nc1cccc(C2=NOC3(C2)C[C@@H](C(N)=O)N(C(=O)/C=C/C=C/C)C3)c1 (some centres not stated) | 8.9µM | – | – | –
O=C(CSc1nnc(-c2cnccn2)n1Cc1ccco1)c1ccc2ccccc2c1 | 25µM | – | – | –
O=C(Oc1cccc2cccnc12)c1ccco1 | – | – | 28µM | –
c1coc(-c2nc3nc4ccccc4nc3n2CC2CCCO2)c1 (configuration not stated) | 50.1µM | – | – | –
Cc1ccccc1OCC(=O)Nc1ccc(-c2nc3cc(Cl)cc(Cl)c3o2)cc1 | – | – | · | –
CS(=O)(=O)Nc1cc(C(=O)N2CCNC(=O)C2)c2c(c1)ncn2CCc1ccccc1 | · | – | · | ·
Cc1ccc(-c2ccccc2)n1-c1ccc(C(=O)O)cc1 | 50µM | – | – | –
Cc1ccc(NC(=O)c2cc(S(=O)(=O)N3CCCC3)cn2C)cc1C | – | – | – | –
Cc1cc(-c2ccnc(-n3ncc(C(=O)NCc4cccnc4)c3C3CC3)n2)c(C)s1 | · | – | · | ·
Oc1c(C(c2ccccc2Cl)N2CCCC2)ccc2cccnc12 (configuration not stated) | ? | ? | ? | –
S=C(Nc1ccc2nsnc2c1)N1CCCC1 | 39.8µM | – | – | –
O=C(c1cc(-c2ccco2)nc2ccccc12)N1CCCC(C(F)(F)F)C1 (configuration not stated) | 35.5µM | – | – | –
CC1=CC(=O)C2=C(C)C[C@H](OC(=O)Cc3ccccc3)C3[C@H](OC(=O)[C@H]3C)C12 (some centres not stated) | · | – | · | ·
Cc1nc(Cl)c(C(=O)NC(=O)Nc2cccc(C(F)(F)F)c2)c(C)c1[N+](=O)[O-] | – | 22µM | – | –
COc1ccccc1-c1ccnc(-n2ncc(C(=O)N3CCCCC3c3cccnc3)c2C)n1 (configuration not stated) | · | – | · | ·
CC(=O)OCC12CC(OC(=O)CC(C)C)C(C)=CC1OC1C(O)C(OC(C)=O)C2(C)C12CO2 (configuration not stated) | · | · | 5.62µM | –
CCn1cc2nc(SCC(=O)Nc3ccccc3F)n(Cc3ccc(C)cc3)c(=O)c2n1 | – | – | · | –
O=S(=O)(Cc1noc(-c2ccc(Cl)cc2)n1)Cc1ccco1 | 50µM | – | – | –
CSc1ccc(Cl)c(C(=O)Nc2ccc(Cl)cn2)c1 | – | – | – | –
COc1ccc(NC(=O)c2oc3ccc4c(c3c2C)C(=O)CC(C)(C)O4)cc1OC | – | – | · | –
CN1CCN(c2ccc(-c3ccc4ccccc4n3)cc2)CC1 | – | 1.78µM | ? | –
SMILES | Sm TGR inh | FMDV inh | RE007 growth inh | TbPYK inhibitor
Cc1ccc(CN2CCCn3nc(C(=O)NCc4cc(C)ccc4C)cc3C2=O)cc1 | – | – | · | –
Cc1cc(C)nc(S[C@H]2C[C@@H](C(=O)N3CCN(c4ccccc4F)CC3)N(Cc3ccccc3F)C2)n1 | · | – | · | ·
COc1ccc(OC)c(NC(=O)c2c(NCc3ccc(C)o3)sc3c2CCCCC3)c1 | 3.5µM | – | · | ?
CCCCOc1cccc(-c2cc(C(=O)NNC(=S)NCC)c3ccccc3n2)c1 | – | – | – | –
CC(C)N1CCN(C(=O)c2cnn(-c3nccc(-c4ccc5c(c4)OCO5)n3)c2-c2ccco2)CC1 | · | – | · | ·
CCOc1ccccc1N1Cc2ccccc2C1 | 13µM | – | – | –
O=[N+]([O-])c1ccc(NC(=S)N/C(=N/CS(=O)(=O)c2ccccc2)c2ccccc2)cc1 | 20µM | – | – | –
CC(C)(C)c1ccc(OCC(=O)NCc2ccco2)c(Br)c1 | 10µM | – | ? | –
COc1ccc(C)cc1Cn1c(S(C)(=O)=O)nc2ccccc21 | 40µM | · | – | –
COc1ccc(C(C)=O)cc1CSCc1cc(C(C)=O)ccc1OC | – | – | – | –
O=C(CO)NCCCOc1cccc(CN2CCCCC2)c1 | · | · | · | –
COC(=O)C(CC(=O)c1ccc(Br)cc1)n1cccn1 (configuration not stated) | 4.47µM | – | ? | –
O=C1c2ccccc2-c2onc3c(NCCO)cc(NC4CCCCC4)c1c23 | – | ? | · | ?
CNC(=O)C(C#N)(Cc1cc(C(C)=O)ccc1OC)Cc1cc(C(C)=O)ccc1OC | 40µM | – | – | –
O=C(CSc1nncn2c1cc1occc12)Nc1ccccc1C(F)(F)F | – | – | · | –
CCOc1ccc(/C=C/C(=O)c2c(O)cc(C)oc2=O)cc1 | – | – | – | –
Cc1ccc(C)c(N2CCN(C(=O)C3CCN(c4nc(C)cc(C)n4)CC3)CC2)c1 | – | 18µM | – | –
Cc1ccc(NC(=O)CCC(=O)c2cccs2)nc1 | 50µM | – | – | –
O=C1CC(c2ccc3c(c2)OCO3)Sc2nc3ccccc3n21 (configuration not stated) | – | 17.8µM | – | –
CCCCOc1ccc(-c2cc(C(=O)NNC(=S)NCC)c3ccccc3n2)cc1 | – | ? | 63µM | –
COCCCN1C(=O)c2oc3ccccc3c(=O)c2C12C(=O)N(C)c1ccccc12 (configuration not stated) | – | – | · | –
Cc1cccc(OCCOc2ccccc2C=C(C#N)C#N)c1 | 2.5µM | – | – | –
Cc1cccc(C)c1OCc1nc2c3cnn(-c4cccc(F)c4)c3ncn2n1 | – | – | · | –
CC(=O)c1cccc(NC(=S)NC2CC2)c1 | 39.8µM | – | – | –
N/C(=N\OC(=O)c1ccc(Cl)cc1Cl)c1ccccn1 | – | – | – | –
SMILES | Sm TGR inh | FMDV inh | RE007 growth inh | TbPYK inhibitor
Cc1ccc(S(=O)(=O)NNC(=O)c2ccc(O)cc2)cc1 | – | – | – | –
O=C(/C=C/c1ccc(Cl)cc1Cl)c1nc2ccccc2[nH]1 | – | – | 7.9µM | –
CC1(C(=O)Nc2cccc(C(F)(F)F)c2)Cc2ccccc2C(=O)O1 (configuration not stated) | – | – | · | –
COC(=O)c1ccc(N2C(=O)CC(N3CCC(O)(c4ccc(Br)cc4)CC3)C2=O)cc1 (configuration not stated) | 45µM | ? | 35µM | –
Cc1c([N+](=O)[O-])c(C(=O)Sc2ccc(Br)cc2)nn1C | 0.5µM | – | ? | –
O=C(CCN1CCCC1Cc1ccccc1)c1ccc2c(c1)OCCO2 (configuration not stated) | 0.32µM | – | 25µM | –
CCCCNC(=O)/C(=C\c1ccc([N+](=O)[O-])o1)NC(=O)c1ccccc1 | 45µM | – | – | –

Screening data from PubChem.
